# In PubChem BioAssay (NCI):
# About 83,000 compounds went through this panel and 20% of them were active in at least one assay; those are over-represented in the sample as a whole.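 Method: cells in 96-well plates; compound added at one concentration; 48 h incubation; percent growth measured; values under 10 scored active.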 Values without a mark were called inactive. Activity calls are given as the source filed them.
# Legend:
# Test in all cases: NCI-60 one-dose screen, 48 h (100 = growth as untreated, 0 = no growth, -100 = all killed)
# Conditions in all cases: 10 µM unless noted
# NCI-H23 lung = tested on: NCI-H23 lung
# NCI-H226 lung = tested on: NCI-H226 lung
# NCI-H322M lung = tested on: NCI-H322M lung
# HOP-62 NSCLC = tested on: HOP-62 NSCLC
# NCI-H460 lung = tested on: NCI-H460 lung
# NCI-H522 lung = tested on: NCI-H522 lung
# A549/ATCC NSCLC = tested on: A549/ATCC NSCLC
# 786-0 renal = tested on: 786-0 renal
# COLO 205 colon = tested on: COLO 205 colon
# DU-145 prostate = tested on: DU-145 prostate
# K-562 leukemia = tested on: K-562 leukemia
# MALME-3M melanoma = tested on: MALME-3M melanoma
# MDA-MB-231 breast = tested on: MDA-MB-231 breast
# RXF 393 renal = tested on: RXF 393 renal
# SF-268 CNS = tested on: SF-268 CNS
# SF-295 CNS = tested on: SF-295 CNS
# SF-539 CNS = tested on: SF-539 CNS
# UACC-257 melanoma = tested on: UACC-257 melanoma
# M14 melanoma = tested on: M14 melanoma
Structure (SMILES),growth (NCI-H23 lung),growth (NCI-H226 lung),growth (NCI-H322M lung),growth (HOP-62 NSCLC),growth (NCI-H460 lung),growth (NCI-H522 lung),growth (A549/ATCC NSCLC),growth (786-0 renal),growth (COLO 205 colon),growth (DU-145 prostate),growth (K-562 leukemia),growth (MALME-3M melanoma),growth (MDA-MB-231 breast),growth (RXF 393 renal),growth (SF-268 CNS),growth (SF-295 CNS),growth (SF-539 CNS),growth (UACC-257 melanoma),growth (M14 melanoma)
CCCCCCCCN=C(NCCCCCCCC)SCc1cccc2ccccc12,-81.2% (active),-84.2% (active),-1.49% (active),-97.7% (active),-89.1% (active),-83.3% (active),-75.8% (active),-88.1% (active),-99.7% (active),-74.3% (active),-13.4% (active),-44.3% (active),-92.6% (active),-78.6% (active),-90.8% (active),-85.1% (active),-87.1% (active),-77.7% (active),-86.6% (active)
CCSCC1CC(O)(c2ccccc2)C(c2ccccc2)C(c2ccc(F)cc2)O1 (stereo not given),-6.5% (active),-4.42% (active),3.59% (active),-13.3% (active),-16.3% (active),10.6%,3.27% (active),-49.5% (active),-70.2% (active),3.1% (active),7.77% (active),-37.6% (active),-8.82% (active),-12.4% (active),1.85% (active),-22.4% (active),4.38% (active),4.92% (active),-45.8% (active)
COc1ccc(-c2nc(SCCC(C)C)nc(Nc3ccc(C(=O)O)cc3)c2C#N)cc1,92.4%,91.4%,88.1%,95.7%,89.5%,69.2%,67.2%,97%,104%,93.2%,67.8%,-52% (active),98%,90.1%,89.4%,80.5%,91.3%,95.2%,102%
COc1cc(C2CC(c3ccccc3)=NN2C=O)ccc1Oc1ccnc2cc(Cl)ccc12 (stereo not given),36.7%,46.6%,100%,74.2%,73.8%,42.7%,56%,79.9%,101%,77.9%,51.1%,52.7%,74.6%,98.9%,65.6%,43.3%,79.8%,31.6%,54.9%
CC(=O)Oc1c(Cl)c(Cl)c(Cl)c(Cl)c1Cl,95.3%,103%,92.3%,95.9%,105%,90.2%,85.9%,100%,106%,105%,101%,91.7%,86.3%,116%,96.1%,97.7%,86.3%,94.1%,105%
CC(=O)Oc1ccccc1C(=O)Nc1ncc([N+](=O)[O-])s1,6.3% (active),63.5%,10.8%,67.1%,13.4%,-15.9% (active),51.2%,-11.4% (active),93.2%,32.1%,-8.68% (active),-10.6% (active),26.9%,54.5%,18.7%,9.28% (active),39.5%,39.2%,14.6%
C=C[C@H]1CCC/C=C/[C@@H]2C[C@H](O)C[C@H]2[C@H](O)/C=C/C(=O)O1,-19.1% (active),3.22% (active),-7.72% (active),33.3%,7.05% (active),-37.8% (active),8.51% (active),-53.5% (active),-83.1% (active),5.86% (active),9.93% (active),-46.4% (active),-74% (active),-15.2% (active),7.6% (active),17.2%,35.2%,4.69% (active),-10.6% (active)
CCN1C(=O)N(CC)C2C1N=C(SC)N2/N=C/C=C/c1ccccc1OC (stereo not given),21.9%,34.8%,31.7%,25.2%,6.18% (active),-32.8% (active),17.7%,14.5%,-48.9% (active),5.61% (active),6.68% (active),31.9%,21.2%,11%,23.5%,10.6%,-4.87% (active),55.3%,4.55% (active)
O=c1c2cc(Cl)ccc2oc2ccc(OCCCCCN3CCCCCC3)cc12,87.5%,90.1%,89.6%,79.7%,63%,80.2%,61.2%,70.2%,76.7%,91.9%,34.6%,114%,84.4%,84.4%,87.4%,97.5%,94.1%,83.7%,45.2%
O=C1N(Cc2ccccc2Cl)c2ccccc2C12NN=C(c1ccccc1)S2 (stereo not given),54.8%,67.5%,56.5%,61.2%,17.5%,75.6%,53.4%,73.7%,100%,61.9%,43.1%,82.8%,72.8%,75.1%,51.7%,41%,66.3%,87.6%,58.3%
S=C(Cc1ccccc1)N1CCN(c2ccccc2Cl)CC1,100%,96.9%,96.3%,105%,107%,88.2%,95.1%,96.7%,109%,102%,89.8%,95.2%,100%,117%,95.2%,90.7%,105%,110%,99.1%
C=C1C(=O)O[C@H]2[C@H]1CC/C(COC(=O)N[C@@H](Cc1c[nH]c3ccccc13)C(=O)OC)=C\CC[C@@]1(C)O[C@@H]21,68.5%,58.4%,80.5%,68.8%,40.5%,-71.1% (active),47.2%,-48.6% (active),-69.2% (active),20.5%,-1.67% (active),-38.4% (active),25.2%,-55.4% (active),46.7%,72.3%,25.3%,11.5%,-45.3% (active)
O/N=C1\c2ccccc2-c2ccc(Br)cc21,96.1%,103%,101%,113%,106%,95.8%,97.4%,98.6%,136%,110%,98.7%,103%,107%,116%,102%,99.2%,97.8%,106%,129%
O=C(N/N=C/c1ccc([N+](=O)[O-])cc1)c1ccccc1Nc1ccnc(C(F)(F)F)c1,62.3%,70.8%,83.3%,48.8%,94.3%,67.9%,82%,81.8%,103%,98.6%,78%,86%,70.4%,91.7%,86.2%,83.8%,84.3%,79.4%,101%
CN(C)CC(=O)c1ccc2cc(Br)c3ccccc3c2c1,74.1%,88.1%,75.7%,83.2%,59.4%,9.3% (active),51.5%,47.4%,74.1%,77.8%,38.5%,106%,76.4%,72.2%,77.6%,82.8%,79.5%,66%,77.2%
